# From the supplement of paper PMC13380429
# Values without a mark were called inactive.
# Test system: Vero E6 infected with SARS-CoV-2
# Test: inhibition of SARS-CoV-2 cytopathic effect; higher = more antiviral protection, active = above 15
# Settings: 48 h
Structure (SMILES),inhibition of SARS-CoV-2 cytopathic effect (1 nM),inhibition of SARS-CoV-2 cytopathic effect (8.33 nM),inhibition of SARS-CoV-2 cytopathic effect (100 nM),inhibition of SARS-CoV-2 cytopathic effect (833.33 nM),inhibition of SARS-CoV-2 cytopathic effect (10000 nM)
CC[C@H](CO)Nc1nc(Nc2cccc(-c3ccccn3)c2)c2ncn(C(C)C)c2n1,-2.32%,0.36%,0.93%,1.09%,-7.74%
CCn1c2ccccc2c2cc(CNCc3ccccc3OC)ccc21,3.14%,2.16%,0.25%,-1.14%,-6.1%
Cc1nc2c(OCc3ccccc3)cccn2c1CC#N,-1.06%,0.99%,2.87%,0.07%,1.07%
CC(C)(C)C(=O)CN1C(=O)[C@H](NC(=O)Nc2cccc(C(=O)O)c2)CN(C2CCCCC2)c2ccccc21 [nastorazepide],-1.25%,-0.99%,0.77%,0.71%,-1.1%
CN(C)CCCC(=O)Nc1ccc(C(=O)Nc2cccc(Nc3ncc(Cl)c(-c4c[nH]c5ccccc45)n3)c2)cc1,1%,-3.04%,-1.78%,-0.35%,-3.93%
CNc1nc(C)nc(N[C@H]2CCC[C@@H](C(=O)NCc3ccc(C#N)cc3C(F)(F)F)C2)n1,1.51%,-1.43%,-0.92%,-0.12%,-2.39%
CC(C(=O)O)c1ccc(C(=O)c2cccs2)cc1 (stereo not given) [suprofen],2.14%,0.24%,-0.86%,-2.28%,-2.92%
CCc1nc2c(C)nc(C)cc2n1-c1ccc(CCNC(=O)NS(=O)(=O)c2ccc(C)cc2)cc1 [grapiprant],-1.43%,-2.32%,-2.77%,-5.47%,-1.61%
C[C@H]1NC(=O)NC1=O [5-methylhydantoin-(D)],-0.22%,-0.75%,-0.63%,-6.83%,0.71%
CCCCN1[C@@H]2CC[C@H]1C[C@@H](OC(c1ccc(F)cc1)c1ccc(F)cc1)C2,-4.04%,0.46%,3.9%,2.41%,37% (active)
Oc1nc(-c2ccc(C(F)(F)F)cc2)nc2c1CSCC2,4.88%,2.98%,3.97%,2.58%,0.15%
Cc1cc(NC(=O)C2=C(O)c3ccccc3S(=O)(=O)N2C)no1 [isoxicam],-3.86%,-3.12%,-4.12%,-2.59%,-0.72%
COc1ccc2[nH]c(C(=O)c3ccccc3)cc2c1,0.63%,1.49%,0.36%,0.6%,0.07%
Cn1c(=O)c2c(ncn2C)n(C)c1=O [caffeine],-0.58%,1.54%,-0.63%,2.87%,3.35%
Cc1cc(C)c(N(Cc2ccccc2)S(=O)(=O)c2ccc(OCCNC(=O)c3cc4ccccc4o3)cc2)c(C(=O)NO)c1,-0.99%,0.92%,-1.74%,-1.22%,-6.93%
Cc1oc2ccccc2c1CNC(=O)NCc1cccs1,-0.41%,1.63%,0.18%,-0.46%,3.09%
Cc1c(NC(=O)c2cccnc2)c(=O)n(-c2ccccc2)n1C [nifenazone],-4.14%,0.87%,1.34%,-1.46%,0.61%
CC(=O)OCC1=C(C(=O)O)N2C(=O)[C@@H](NC(=O)Cc3cccs3)[C@H]2SC1 [cephalothin],0.91%,2.69%,1.37%,-0.06%,1.33%
Cc1cc(C)c(Nc2ccnc(Nc3ccc(C#N)cc3)n2)c(C)c1 [dapivirine],-0.02%,-0.53%,0.06%,2.16%,-8.23%
Cc1ccc(Oc2ccccc2-c2csc(N=C3NCCCN3)n2)c(C)c1 [abafungin],2.5%,1.5%,1.28%,-1.03%,-6.36%

Structure (SMILES),inhibition of SARS-CoV-2 cytopathic effect (1 nM),inhibition of SARS-CoV-2 cytopathic effect (8.33 nM),inhibition of SARS-CoV-2 cytopathic effect (100 nM),inhibition of SARS-CoV-2 cytopathic effect (833.33 nM),inhibition of SARS-CoV-2 cytopathic effect (10000 nM)
OC[C@H]1O[C@@H](OCCc2ccc(O)cc2)[C@H](O)[C@@H](O)[C@@H]1O [salidroside],-0.77%,0.23%,-0.6%,0.45%,-0.54%
CN(C)c1nc(N)c(C(=O)Nc2cccnc2)nc1Cl,1.28%,4.72%,-0.62%,4.15%,0.82%
CC(=O)N(CC(O)CO)c1c(I)c(C(=O)NCCO)c(I)c(C(=O)NCC(O)CO)c1I (stereo not given) [ioxilan],1.8%,0.19%,-2.31%,-1.98%,-0.58%
O=C(Nc1cc(-c2ccccc2)nn1-c1ccccc1F)c1ccc([N+](=O)[O-])cc1,-0.89%,1.45%,1.23%,-3.16%,2.79%
CCOc1cc(C(=O)N2CCC(N3CCN(C)CC3)CC2)ccc1Nc1ncc2c(n1)N(C1CCCC1)c1ccccc1C(=O)N2C,0.46%,1.68%,-0.44%,-1.7%,-0.04%
CNC[C@H](O)c1cccc(O)c1 [phenylephrine],0.59%,1.75%,-0.82%,0.14%,-0.09%
O=c1ncccn1[C@@H]1O[C@H](CO)[C@@H](O)[C@H]1O [zebularine],-2.02%,-1.31%,1.93%,1.42%,-1.45%
O=C1c2ccccc2-c2n[nH]c3cccc1c23 [pyrazolanthrone],-4.36%,0.82%,-1.61%,-1.07%,-5.91%
OCC(Br)(Br)Br [tribromoethanol],3.45%,0.33%,2.81%,4.01%,1.49%
C[C@H](N)[C@H](O)c1ccc(O)c(O)c1 [levonordefrin],-3.75%,0.14%,-1.88%,1.27%,-2.48%
Nc1ccc(/N=N/c2ccccc2)c(N)n1 [phenazopyridine],1.34%,0.46%,0.72%,1.24%,0.27%
CCCc1c2oc(C(=O)O)cc(=O)c2cc2c(=O)cc(C(=O)O)n(CC)c12 [nedocromil],2.42%,1.24%,0.71%,1.06%,0.79%
COc1ccc(Cc2cnc(N)nc2N)cc1OC [diaveridine],-0.02%,0.43%,-0.86%,2.81%,0.75%
c1ccc2c(c1)sc1ccccc12 [dibenzothiophene],-0.91%,1.31%,0.34%,0.07%,0.68%
CN1CCN(C2CCN(C(=O)Nc3cc(Oc4ccc(NC(=O)C5(C(=O)Nc6ccc(F)cc6)CC5)c(F)c4)ccn3)CC2)CC1 [golvatinib],0.88%,0.74%,2.78%,5.87%,40.8% (active)
CC[C@H](C)[C@H](N)C1=N[C@H](C(=O)N[C@@H](CC(C)C)C(=O)N[C@H](CCC(=O)[O-])C(=O)N[C@H](C(=O)N[C@H]2CCCCNC(=O)[C@H](CC(N)=O)NC(=O)[C@@H](CC(=O)[O-])NC(=O)[C@H](Cc3cnc[nH]3)NC(=O)[C@@H](Cc3ccccc3)NC(=O)[C@H]([C@@H](C)CC)NC(=O)[C@@H](CCCN)NC2=O)[C@@H](C)CC)CS1.[Zn+2] [bacitracin-zinc],1.46%,1.2%,2.85%,-0.14%,0.15%
Cc1oc2nc3c(c(NC(=O)CN4CCCC4=O)c2c1C)CCCC3,0.92%,-2.29%,-0.3%,-0.97%,0.5%
O=c1c(-n2ccnn2)c[nH]n1-c1cc(N2CCOCC2)ncn1 [molidustat],1.15%,-0.02%,-0.4%,3.64%,2.32%
CC(=O)N1CCC(NC(=O)c2ccc(F)cc2)CC1,-1.4%,-1.44%,0.95%,0.58%,0.98%
C=C[C@H]1CN2CC[C@H]1CC2C(OC(=O)OCC)c1ccnc2ccc(OC)cc12 (stereo in doubt) [quinine-ethyl-carbonate],0.47%,2.1%,0.07%,6.66%,5.77%
